A selection: hits, their analogues and other compounds. The true share with any hit is near 3.9%.
SARS 3CLpro inh – SARS-CoV 3CLpro protease inhibition | P0C6X7 | recombinant SARS-CoV 3CLpro, quenched FRET peptide cleavage | inhibition, % at 6 µM | hit rate 0.14% among 290,000; in the data active = inhibition above about 12%
CCHF vOTU inh – CCHFV vOTU protease inhibition; Pep-AMC fluorescence; hit rate 0.55% among 370,000; inhibition, % at 11.5 µM; AID 651958; in the data active = inhibition above about 30%
BoNT F protease – BoNT F light chain protease inhibition. Multiplex microsphere protease cleavage assay, flow cytometry. AID 588497. hit rate 0.22% among 360,000. inhibition, % at 10 µM; in the data active = inhibition above about 35%, passing the limit was not always enough; inconclusive = no clear call, values can overlap the other calls
BoNT-A LC inh2 – inhibitors of Botulinum neurotoxin A light chain protease. multiplex microsphere protease substrate cleavage, flow cytometry. hit rate 0.17% among 360,000. AID 588499. inhibition, % at 10 µM; in the data active = inhibition above about 30%; inconclusive = no clear call, values can overlap the other calls
Anthrax LF inh2 – blocks Bacillus anthracis lethal factor protease; multiplex microsphere protease cleavage assay, LF; inhibition, % at 10 µM; hit rate 0.12% among 360,000; AID 588501; in the data active = inhibition above about 30%; inconclusive = no clear call, values can overlap the other calls
Target sequence (P15917 whole entry, looked up): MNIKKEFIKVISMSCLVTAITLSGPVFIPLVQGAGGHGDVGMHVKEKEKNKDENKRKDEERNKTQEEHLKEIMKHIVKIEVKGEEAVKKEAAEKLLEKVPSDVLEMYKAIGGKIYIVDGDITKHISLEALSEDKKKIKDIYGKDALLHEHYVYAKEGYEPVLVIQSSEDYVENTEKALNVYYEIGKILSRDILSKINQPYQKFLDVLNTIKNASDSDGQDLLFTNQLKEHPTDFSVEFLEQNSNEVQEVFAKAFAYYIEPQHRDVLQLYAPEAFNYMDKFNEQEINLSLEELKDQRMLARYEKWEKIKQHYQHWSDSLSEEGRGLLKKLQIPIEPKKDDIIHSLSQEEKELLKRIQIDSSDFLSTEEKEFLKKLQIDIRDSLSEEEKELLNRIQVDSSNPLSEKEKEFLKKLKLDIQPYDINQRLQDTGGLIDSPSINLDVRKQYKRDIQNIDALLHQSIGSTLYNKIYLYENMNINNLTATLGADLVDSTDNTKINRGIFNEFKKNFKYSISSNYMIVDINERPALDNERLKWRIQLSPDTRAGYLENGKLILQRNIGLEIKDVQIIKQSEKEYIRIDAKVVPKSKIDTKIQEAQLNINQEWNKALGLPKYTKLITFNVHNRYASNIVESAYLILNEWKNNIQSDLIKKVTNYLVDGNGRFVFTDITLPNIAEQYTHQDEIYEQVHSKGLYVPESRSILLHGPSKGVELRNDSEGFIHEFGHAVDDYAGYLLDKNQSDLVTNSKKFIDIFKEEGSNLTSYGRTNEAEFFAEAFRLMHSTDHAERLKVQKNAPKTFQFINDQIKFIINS
Autofluor counter – compound fluorescence in toxin protease inhibitor counterscreen. AID 624483. fluorescence intensity (test concentration not listed). hit rate 3.1% among 360,000. compound autofluorescence counterscreen, microsphere flow cytometry; hits give high values; in the data active = fluorescence intensity above about 16000; inconclusive = no clear call, values can overlap the other calls
BoNTA LC inh 1 – BoNT/A light chain protease inhibition; hit rate 3% among 720; multiplex microsphere protease assay, flow cytometry; shares compounds with BoNT F protease; inhibition, % at 10 µM; in the data active = inhibition above about 32%
BoNT-F LC CP1 – blocks botulinum neurotoxin F light chain protease. inhibition, % at 10 µM. multiplex microsphere protease cleavage assay, flow cytometry. shares compounds with BoNT F protease. 720 tested, under 10 active
LF protease CP1 – Bacillus anthracis lethal factor protease inhibition; multiplex microsphere protease cleavage assay, LF; inhibition, % at 10 µM; 720 tested, under 10 active; AID 602142; shares compounds with BoNT F protease
Of the large screens only hits and unclear results are named; the others gave an inactive call (follow-up assays come after a bar, where shown). Unless noted, no rule for the calls is given here.

Cc1ccccc1Cn1cc(NC(=O)c2cc3nc(-c4ccco4)cc(C(F)(F)F)n3n2)cn1	none | BoNTA LC inh 1 inactive | BoNT-F LC CP1 inactive | LF protease CP1 inactive
O=C(NCc1ccco1)c1cc2n(n1)C(C(F)(F)F)CC(c1ccc(F)cc1)N2 (centres undefined)	none
COc1ccc(-n2ncc3c(=O)n(CC(C)=O)cnc32)cc1	BoNT F protease inconclusive, BoNT-A LC inh2 61 | BoNTA LC inh 1 inactive | BoNT-F LC CP1 inactive | LF protease CP1 inactive
CCCCC(=O)c1c(C)cc(C)[nH]c1=O	none
O=C(O)C1Nc2c(C(F)(F)F)ccc(Cl)c2C2C=CCC12 (centres undefined)	Anthrax LF inh2 40 | BoNTA LC inh 1 inactive | BoNT-F LC CP1 inactive | LF protease CP1 inactive
COC(=O)[C@]12C[C@H](CC(=O)N3CCN(C(=O)C4CC4)CC3)C(=O)N(CCC3=CCCCC3)C1=C[C@H](C1CCCC1)O[C@@H]2C	none (no result: SARS 3CLpro inh, BoNT F protease, BoNT-A LC inh2, Anthrax LF inh2, Autofluor counter)
CCCN(CC1CC1)C(=O)CSc1nnc(-c2ccncc2)n1-c1ccc(OC)cc1	none (no result: SARS 3CLpro inh, BoNT F protease, BoNT-A LC inh2, Anthrax LF inh2, Autofluor counter)
O=C(Nc1ccc(O)cc1C(=O)O)c1ccc2c(c1)C(=O)N(Cc1ccco1)C2=O	BoNT F protease 35 | BoNTA LC inh 1 inactive | BoNT-F LC CP1 inactive | LF protease CP1 inactive
CC(C)CNc1cccc2c1S(=O)(=O)N(Cc1cn(Cc3ccc(F)cc3)nn1)Cc1ccccc1O2	none (no result: SARS 3CLpro inh, BoNT F protease, BoNT-A LC inh2, Anthrax LF inh2, Autofluor counter)
O=C(CSc1nc2ncccc2[nH]1)N1CCOCC1	none (no result: SARS 3CLpro inh, BoNT F protease, BoNT-A LC inh2, Anthrax LF inh2, Autofluor counter)
O=C(NC1CCCCN(Cc2ccc(Cl)cc2)C1=O)c1cccc([N+](=O)[O-])c1 (centres undefined)	none (no result: SARS 3CLpro inh, BoNT F protease, BoNT-A LC inh2, Anthrax LF inh2, Autofluor counter)
CC(C)Oc1ccc(C(=O)CCN2CCOCC2)cc1	none (no result: SARS 3CLpro inh) | BoNTA LC inh 1 inactive | BoNT-F LC CP1 inactive | LF protease CP1 inactive
O=C(Nc1ccc(Nc2cccnc2)cc1)c1c[nH]c2ccccc12	none (no result: SARS 3CLpro inh, BoNT F protease, BoNT-A LC inh2, Anthrax LF inh2, Autofluor counter)
O=C(CCN1CCOCC1)c1ccc(Cl)cc1	BoNT F protease 42 | BoNTA LC inh 1 inactive | BoNT-F LC CP1 inactive | LF protease CP1 inactive
O=C(CCN1CCOCC1)c1ccc(Br)cc1	BoNT F protease 40 | BoNTA LC inh 1 inactive | BoNT-F LC CP1 inactive | LF protease CP1 inactive
Cc1ccc2cccc(OCc3ccc(Br)cc3)c2n1	BoNT F protease 39 | BoNTA LC inh 1 inactive | BoNT-F LC CP1 inactive | LF protease CP1 inactive
O=C(Cn1nnc(-c2ccccc2NC(=O)C2CC2)n1)NC1CCCCC1	none
CCCc1ccc(OCc2ccc(C(=O)O)o2)c(OC)c1	none
CCc1ccc(-c2cc(C(F)(F)F)n3nc(C(=O)Nc4cnn(Cc5ccc(C)cc5)c4)cc3n2)s1	none (no result: CCHF vOTU inh) | BoNTA LC inh 1 inactive | BoNT-F LC CP1 inactive | LF protease CP1 inactive
O=C(NCCC1=CCCCC1)c1cc(COc2c(F)cccc2F)on1	none
O=C(Nc1ccc(F)cc1)C1CCN(C(=O)NCc2ccccc2)CC1	Anthrax LF inh2 33 | BoNTA LC inh 1 inactive | BoNT-F LC CP1 inactive | LF protease CP1 inactive
CCC(=NCc1ccco1)c1c(O)n(C)c(=O)n(C)c1=O	none
CCC(C)NC(=O)c1c(N)n(Cc2ccc3c(c2)OCO3)c2nc3ccccc3nc12 (centres undefined)	BoNT-A LC inh2 30 | BoNTA LC inh 1 inactive | BoNT-F LC CP1 inactive | LF protease CP1 inactive
CCn1c2ccccc2c2cc(NC(=O)c3ccc(Br)o3)ccc21	BoNT-A LC inh2 77, Anthrax LF inh2 43 | BoNTA LC inh 1 inactive | BoNT-F LC CP1 inactive | LF protease CP1 inactive
COc1ccc(C(=O)N2CCN(Cc3ccc(OC)c(OC)c3)CC2)cc1	BoNT F protease 44 | BoNTA LC inh 1 inactive | BoNT-F LC CP1 inactive | LF protease CP1 inactive
O=C(NCc1cccnc1)Nc1cccc(Cl)c1	none
Cc1cc(C(=O)CSc2nncs2)c(C)n1Cc1ccco1	none
Cc1nn(C)c(C)c1NC(=O)c1cc2nc(-c3ccco3)cc(C(F)(F)F)n2n1	none | BoNTA LC inh 1 inactive | BoNT-F LC CP1 inactive | LF protease CP1 inactive
O=C(COc1ccccc1)N(Cc1nnc(-c2ccccc2Cl)o1)C1CC1	BoNT F protease 37 (no result: SARS 3CLpro inh) | BoNTA LC inh 1 inactive | BoNT-F LC CP1 inactive | LF protease CP1 inactive
COc1ccc(CCNS(=O)(=O)c2ccc(OC)cc2)cc1	none
